Data reported in PubChem BioAssay (EPA / NIEHS).
Activity calls are given as the source filed them. The calls were made as follows: active = hit-call score of the fitted dose curve at least 0.9, where 1 is the maximum; inactive = score below 0.9.

Assay: BSK_3C_Vis: BioMAP Diversity Plus: 3C Assay for Morphology Visualization (AID 2283025);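 also: fitted both ways so gain or loss versus DMSO counts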
Details: primary human endothelial cells (HUVEC)
Outline: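 Human umbilical vein endothelial cells in the 3C system were imaged by light microscopy 24 h after chemical dosing to record cell morphology. Activity was fitted bidirectionally against DMSO as negative control and baseline; the endpoint serves as a background control.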
With `CCOC(=O)COc1ccc2c(c1)CC(NCC(O)c1cccc(Cl)c1)CC2` (configuration not stated) the AC50 was 34.2 µM (active).
With `O=C1OC(=O)C2C3C=CC(C3)C12` (configuration not stated) the outcome was “inactive”.
For `O=P(OC(CCl)CCl)(OC(CCl)CCl)OC(CCl)CCl`, the AC50 was 39 µM (active).
With `CCCCCCCCCCCCCCCO` the AC50 was 37.3 µM (active).
For `COCCOCCOCCOC`, the outcome was “inactive”.
In the case of `CC(C)=CCCC(C)CCO` (configuration not stated), the outcome was “inactive”.
In the case of `C1=CCCC=CCCC=CCC1`, the outcome was “inactive”.
With `CC[C@H]1CC[C@H](NCc2cc3c(cc2OC)[C@H]2C[C@H]2C(=O)N3C)[C@H](c2ccccc2)N1` the outcome was “inactive”.
For `O=C(CCCCCCCCc1cccnc1)N1CCC(C=C(c2ccccc2)c2ccccc2)CC1`, the AC50 was 10.9 µM (active).
In the case of `CC(C)(O)c1coc(S(=O)(=O)NC(=O)Nc2c3c(cc4c2CCC4)CCC3)c1`, the outcome was “inactive”.
With `CCN(C(=O)c1cc(C)cc(OC[C@H](C)Nc2ccncc2)c1)C(C)C` the outcome was “inactive”.
With `Cc1ccc(S(=O)(=O)O)cc1C` the outcome was “inactive”.
In the case of `CNS(=O)(=O)c1cc(C(=O)N2CCC(CCN3C4CCC3CC(n3c(C)nc5ccccc53)C4)(c3cccc(F)c3)CC2)c(Cl)cc1F` (configuration not stated), the AC50 was 15.2 µM (active).
With `CCCCC(CC)COC(=O)CCCCCCCCC(=O)OCC(CC)CCCC` (configuration not stated) the outcome was “inactive”.
For `O=C(NS(=O)(=O)/C=C/c1ccccc1)c1ccc(F)cc1Cl`, the outcome was “inactive”.
In the case of `CCOc1cccc(-n2cc(C(=O)N3CCN(c4cc(C(=O)O)c5ccccc5c4)CC3)nc2-c2ccc(C)cc2)c1`, the AC50 was 38 µM (active).
With `O=C(OC[C@H]1O[C@@H](OC(=O)c2cc(O)c(O)c(OC(=O)c3cc(O)c(O)c(O)c3)c2)[C@H](OC(=O)c2cc(O)c(O)c(OC(=O)c3cc(O)c(O)c(O)c3)c2)[C@@H](OC(=O)c2cc(O)c(O)c(OC(=O)c3cc(O)c(O)c(O)c3)c2)[C@@H]1OC(=O)c1cc(O)c(O)c(OC(=O)c2cc(O)c(O)c(O)c2)c1)c1cc(O)c(O)c(OC(=O)c2cc(O)c(O)c(O)c2)c1` the outcome was “inactive”.
